# Compound activity as filed in PubChem BioAssay.
# ssDAF12 agonist = activates DAF-12 receptor from parasite S. stercoralis | HEK293 ssDAF-12/GRIP1 lit1-tk-luc reporter, luminescence; % of 3 µM dafachronic acid response | activation, % at 6.8 µM | actives 1% (n = 370,000) | AID 652126;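 active = activation above the mean over all tested compounds plus 3 SD, cut at about 0.9% in these data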;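 also: 0% = DMSO-only wells and 100% = 3 µM delta7-dafachronic acid wells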
# DAX1 inh-1 = NR0B1 (DAX1) inhibition | P51843 | HEK293 Gal4-DAX1 luciferase reporter, luminescence | inhibition, % at 6.75 µM | actives 0.99% (n = 340,000) | AID 504766;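 active = inhibition above the mean over all tested compounds plus 3 SD, cut at about 4.2% in these data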;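 also: 0% = DAX1-transfected cells with DMSO and 100% = empty-vector control cells with DMSO; inhibition shows as a rise in luminescence from relieved DAX1 repression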
# Target sequence (P51843 207-470 limits assumed): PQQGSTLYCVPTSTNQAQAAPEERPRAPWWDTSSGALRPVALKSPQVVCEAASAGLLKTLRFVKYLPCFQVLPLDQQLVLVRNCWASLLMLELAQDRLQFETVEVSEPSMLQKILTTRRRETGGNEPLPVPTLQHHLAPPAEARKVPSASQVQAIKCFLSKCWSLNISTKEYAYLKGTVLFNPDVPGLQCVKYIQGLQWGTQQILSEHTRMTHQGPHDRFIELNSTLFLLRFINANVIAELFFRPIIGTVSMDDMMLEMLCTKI
# hcDAF12 agonist = activates DAF-12 receptor from parasite H. contortus; HEK293 hcDAF-12 lit1-tk-luc reporter, luminescence; 0% DMSO, 100% Δ7-dafachronic acid; activation, % at 6.8 µM; actives 1.4% (n = 370,000); AID 652067;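 active = activation above the mean of all tested compounds plus 3 SD, cut at about 5.5% in these data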;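 also: 100% = response to 3 µM Δ7-dafachronic acid high control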
# DAX1 inh-2 = blocks DAX1 repression of SF-1 activated StAR promoter | inhibition, % at 6.8 µM | HEK293T StAR-luciferase reporter, SF-1/DAX-1 repression relief | actives 1.1% (n = 370,000);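 active = inhibition above the mean over all tested compounds plus 3 SD, cut at about 3.6% in these data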;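 also: 0% = DAX-1 cells with DMSO and 100% = cells lacking DAX-1 with DMSO; higher inhibition means more luminescence from relief of DAX-1 repression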
# hgDAF12 agonist = activates the H. glycines DAF-12 receptor ligand-binding domain; AID 687014; activation, % at 6.8 µM; actives 1.8% (n = 370,000); HEK293 GAL4-hgDAF12 UAS-luciferase reporter, agonist luminescence; normalized to butyrate control;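 active = activation above a cutoff set at the mean of all screened compounds plus 3 SD, cut at about 10% in these data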;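 also: 0% = DMSO wells and 100% = sodium butyrate wells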
# * hit, by the source's call; / = no result given. Compounds with a hit are over-represented: about 4.1% of the library has one in this group of screens.
SMILES,ssDAF12 agonist,DAX1 inh-1,hcDAF12 agonist,DAX1 inh-2,hgDAF12 agonist
CC1=C(C(=O)c2ccccc2)C(c2ccc(O)cc2)NC(=S)N1 (stereo not drawn),-2,4.4*,0,0,-2
O=c1[nH]c(/C=C/c2ccccc2F)nc2ccccc12,0,0,5,0,11*
Cc1ccccc1NC(=O)CN1CCN(c2nc(-c3ccccc3)cs2)CC1,-1,/,-3,-1,1
CCOC(=O)C(C)OC(=O)C1=C(C)NC(=O)NC1c1ccc2c(c1)OCO2 (stereo not drawn),0,2,-2,-1,0
Cc1ccc(/C(N)=N/OC(=O)CCc2ccccc2)cc1,-1,2,6.2*,1,4
Cc1cc(=O)oc2cc(OCC(=O)Nc3c(C)n(C)n(-c4ccccc4)c3=O)c(Cl)cc12,0,-1,0,0,-1
NC(=O)C1C(=O)c2ccccc2C1(C[N+](=O)[O-])c1ccccc1 (stereo not drawn),0,0,5.8*,1,-2
CN(C)S(=O)(=O)c1ccc(N2CCCC2)c(C(=O)Nc2nc3ccccc3s2)c1,1.9*,-1,4,1,3
CNC(=O)c1ccc(CN(C)C(=O)c2cccc(S(=O)(=O)N3CCc4ccccc4C3)c2)cc1,-2,2,-1,0,0
CSc1ccccc1OCc1cc(C(=O)N(C)Cc2nonc2C)no1,-1,2,2,4.0*,3
O=C(COC(=O)c1ccncc1)c1ccc(Br)cc1,-1,4.6*,1,1,-2
CC[C@@H](CCC(=O)N(c1ccccc1)c1ccccc1)c1ccc(C)cc1,-2,/,-1,0,0
O=C(COc1ccc2ccccc2c1Br)N1CCCC1,-1,0,1,3.9*,3
Cc1cccc(NC(=O)CSc2nnc(SCc3ccc(Cl)cc3)s2)c1,-2,/,-1,0,-4
O=C(NCCN1CCOCC1)c1ccccc1N1C(=O)[C@@H]2Cc3c([nH]c4ccccc34)C(c3ccc(F)cc3)N2C1=O (stereo partly drawn),0,1,0,1,-2
COc1cc(Nc2c3ccccc3nc3ccccc23)cc(OC)c1OC,0,1,5.7*,0,4
O=C(NCc1ccccc1Cl)C1CCN(S(=O)(=O)N2CCCCCC2)CC1,-1,4.8*,-2,0,-2
CCCCn1c(=N)n(CC(=O)c2ccc(OC)cc2)c2ccccc21,-1,/,0,0,0
COc1cccc(NC(=O)COC(=O)c2c(F)cccc2Cl)c1,0,4.4*,1,1,6
O=C1CCC/C(=N/NC(=O)c2ccc(CN3c4cccc5cccc(c45)S3(=O)=O)cc2)C1,-2,-2,0,0,-3
COc1ccc(OCc2cc(C(=O)N[C@H]3CCCCNC3=O)no2)c(Cl)c1,-1,1,1,3.6*,4
Cc1ccc(NC(=O)c2ncn(CC(=O)NCC(C)c3ccccc3)n2)cc1C (stereo not drawn),0,1,-1,0,1
C(=N\Nc1nc2ccccc2[nH]1)/c1ccc2c(c1)OCO2,0,8.0*,4,3,10
CSc1ccc(C2=C/C(=C3/SC(=S)NC3=O)c3ccccc3O2)cc1,-1,0,0,0,-1
COc1ccccc1OCc1nc2ccccc2n1C,0,1,1,1,7
SMILES,ssDAF12 agonist,DAX1 inh-1,hcDAF12 agonist,DAX1 inh-2,hgDAF12 agonist
COc1nc(OC)nc(N2CCC(C(=O)N(C)Cc3ccccc3F)CC2)n1,-1,/,-2,-1,1
CCn1c(Cc2cccs2)nnc1SCC(=O)Nc1cccc2ccccc12,-1,/,-1,0,0
CCOc1ccc(OCC)c(NC(=O)CCSCCc2ccccn2)c1,-1,4.3*,0,0,0
O=C(Nc1ccc(NC(=O)c2cccs2)cc1)c1cccs1,-1,0,2,2,7
COc1ccccc1/C=N/NC(=O)c1ccc2c(c1)OCO2,-1,4.3*,0,0,4
Cc1cccc(C2NC(=O)c3c(sc(C)c3C)N2)c1O (stereo not drawn),1.4*,1,4,0,2
O=C(CC1CC2CCC1C2)N1CCN(S(=O)(=O)c2ccc(C(F)(F)F)cc2)CC1 (stereo not drawn),-1,1,0,-1,-1
CC1=C(C(=O)NCCN2CCOCC2)C2(CCC(C)CC2)OC1=O (stereo not drawn),-1,-1,0,1,-4
COC(=O)C1Cc2c([nH]c3ccccc23)CN1 (stereo not drawn),0,0,-2,-1,0
Cn1c2c(c(=O)n(C)c1=O)C(c1ccccc1Cl)CC(=O)N2 (stereo not drawn),-1,1,5.8*,0,-2
CCC(c1nnc(SCC(=O)Nc2ccc(NC(C)=O)cc2)n1Cc1ccccc1)N(C)C (stereo not drawn),-1,1,1,-1,2
O=C(O)c1cccc(NC(=O)c2ccc(Cl)c(S(=O)(=O)N3CCCCCC3)c2)c1,0,-4,2,2,11*
Cc1cc(CN(C)C(=O)CC2C(=O)NCCN2Cc2c(F)cccc2Cl)n[nH]1 (stereo not drawn),-1,0,-2,0,-2
Cc1cccc(NC(=O)c2ccc(N3CCCCC3)c([N+](=O)[O-])c2)n1,0,1,3,1,10
Cc1ccc(OCc2nnc(N)s2)cc1,-1,-1,2,1,11*
O=C(COC(=O)[C@H](Cc1c[nH]c2ccccc12)NC(=O)c1ccc(Cl)cc1)Nc1ccc2c(c1)OCO2,0,1,1,1,11*
CCN1CCN(C(=O)c2ccc(CN(c3ccccc3)S(=O)(=O)c3ccccc3)cc2)CC1,-1,-1,-2,0,1
Cc1cccc(/N=C/c2nc(-c3ccccc3Br)oc2O)n1,-1,-1,2,0,5
Cc1cc(Br)ccc1OCCCN1CCC(C(O)(c2ccccc2)c2ccccc2)CC1,-1,/,0,1,2
O=C(NC(=S)Nc1cccc([N+](=O)[O-])c1)C1CCCCC1,-1,0,-2,-2,2
O=C(Nc1ccc2oc(-c3ccncc3)nc2c1)c1ccc2c(c1)OCCO2,-3,5.7*,-2,0,0
COc1ccc(NC(=O)C=C(C)C)cc1Cl,-1,1,3,4.2*,10
O=C(Cn1c(=O)c(=O)n(Cc2ccccc2)c2ccc(Cl)cc21)NCC1CCCO1 (stereo not drawn),-2,4.6*,0,1,-1
O=C1C=C(O)c2c(O)cc(O)c(O)c2C1=O,-2,5.2*,0,0,-2
